Source: PubChem BioAssay (EPA / NIEHS)
Several values for one entry are separate records, joined by “and”; a condition that tells them apart may be missing. Equal entries are not always repeated. Results filed as inconclusive are left out. Activity calls are given as the source filed them. Rule for the calls, unless noted: active = hit-call score of the fitted dose curve at least 0.9, where 1 is the maximum; inactive = score below 0.9.

Assays:
[1] = ATG_PBREM_CIS: Attagene CIS-FACTORIAL HepG2 Assay for human Phenobarbital-responsive Enhancer Module (PBREM) (AID 2282955); settings: HepG2 PBREM cis-reporter, Attagene multiplexed transcription; actives raise or lower the signal
In short: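 HepG2 cells transiently transfected with multiple cis-regulated reporter transcription units; endogenous factor activity at the PBREM element measured as reporter mRNA 24 h after dosing, via RT-PCR and capillary electrophoresis of fluorescent fragments; bidirectional fitting versus DMSO.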

[2] = target: Paired box protein Pax-6 (Homo sapiens) (UniProt P26367); assay: ATG_Pax6_CIS: Attagene CIS-FACTORIAL HepG2 Assay for human Paired Box 6 (PAX6) (AID 2282956); settings: HepG2 CIS-FACTORIAL PAX6 reporter transcription, RNA readout; actives raise or lower the signal
Paired box protein Pax-6 (Homo sapiens), sequence (P26367 whole entry, looked up): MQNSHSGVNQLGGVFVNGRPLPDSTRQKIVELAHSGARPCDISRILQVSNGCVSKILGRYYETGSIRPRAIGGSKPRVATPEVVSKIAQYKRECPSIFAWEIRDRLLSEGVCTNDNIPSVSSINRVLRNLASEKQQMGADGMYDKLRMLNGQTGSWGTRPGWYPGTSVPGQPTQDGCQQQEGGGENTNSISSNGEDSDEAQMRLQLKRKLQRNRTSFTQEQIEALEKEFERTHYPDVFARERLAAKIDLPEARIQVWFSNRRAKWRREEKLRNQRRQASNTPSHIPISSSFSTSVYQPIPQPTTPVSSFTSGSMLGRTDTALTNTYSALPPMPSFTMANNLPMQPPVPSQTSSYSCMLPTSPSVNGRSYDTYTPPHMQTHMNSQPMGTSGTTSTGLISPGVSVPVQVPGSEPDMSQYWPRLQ
In short: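 After twenty-four hours of chemical exposure, transfected HepG2 cells are harvested for RNA. Cis-promoter reporter transcripts are amplified, fluorescently labelled and sized by capillary electrophoresis, with gain and loss of signal scored against DMSO.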

[3] = ATG_PXRE_CIS: Attagene CIS-FACTORIAL HepG2 Assay for human Pregnane X Receptor Element (PXRE) (AID 2282957); settings: HepG2 Attagene CIS-FACTORIAL PXRE reporter, mRNA; actives raise or lower the signal
In short: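 HepG2 cells transiently transfected with cis-element-driven multiplexed reporter units; after 24 h chemical exposure, reporter mRNA measured by RT-PCR, 6-FAM labelling, HpaI digestion and capillary electrophoresis. Bidirectional fitting relative to DMSO.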

[4] = ATG_PPRE_CIS: Attagene CIS-FACTORIAL HepG2 Assay for human Peroxisome Proliferator-activated Response Element (PPRE) (AID 2282958); settings: HepG2 PPRE cis-element reporter, Attagene transcription factor profiling; actives raise or lower the signal
In short: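 HepG2 cells transiently transfected with multiplexed cis-element reporter units measure endogenous transcription factor activity. After 24 h compound exposure, reporter mRNA is quantified by RT-PCR, 6-FAM labeling, HpaI digestion and capillary electrophoresis; bidirectional fits are made against DMSO baseline.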

[5] = ATG_RORE_CIS: Attagene CIS-FACTORIAL HepG2 Assay for human RAR-related Orphan Receptor Element (RORE) (AID 2282959); settings: HepG2 Attagene cis-factorial RORE reporter, mRNA; actives raise or lower the signal
In short: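 HepG2 cells transiently transfected with multiple cis-element reporter transcription units, exposed to chemical for 24 h. Reporter mRNA quantified by RT-PCR, 6-FAM primer-extension labeling, HpaI digestion and capillary electrophoresis; bidirectional fit versus DMSO baseline.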

[6] = target: Transcription factor Sp1 (Homo sapiens) (UniProt P08047); assay: ATG_Sp1_CIS: Attagene CIS-FACTORIAL HepG2 Assay for human Specificity Protein 1 (Sp1) (AID 2282961); settings: HepG2 Sp1 cis-reporter transcription, actives raise or lower the signal
Transcription factor Sp1 (Homo sapiens), sequence (P08047 whole entry, looked up): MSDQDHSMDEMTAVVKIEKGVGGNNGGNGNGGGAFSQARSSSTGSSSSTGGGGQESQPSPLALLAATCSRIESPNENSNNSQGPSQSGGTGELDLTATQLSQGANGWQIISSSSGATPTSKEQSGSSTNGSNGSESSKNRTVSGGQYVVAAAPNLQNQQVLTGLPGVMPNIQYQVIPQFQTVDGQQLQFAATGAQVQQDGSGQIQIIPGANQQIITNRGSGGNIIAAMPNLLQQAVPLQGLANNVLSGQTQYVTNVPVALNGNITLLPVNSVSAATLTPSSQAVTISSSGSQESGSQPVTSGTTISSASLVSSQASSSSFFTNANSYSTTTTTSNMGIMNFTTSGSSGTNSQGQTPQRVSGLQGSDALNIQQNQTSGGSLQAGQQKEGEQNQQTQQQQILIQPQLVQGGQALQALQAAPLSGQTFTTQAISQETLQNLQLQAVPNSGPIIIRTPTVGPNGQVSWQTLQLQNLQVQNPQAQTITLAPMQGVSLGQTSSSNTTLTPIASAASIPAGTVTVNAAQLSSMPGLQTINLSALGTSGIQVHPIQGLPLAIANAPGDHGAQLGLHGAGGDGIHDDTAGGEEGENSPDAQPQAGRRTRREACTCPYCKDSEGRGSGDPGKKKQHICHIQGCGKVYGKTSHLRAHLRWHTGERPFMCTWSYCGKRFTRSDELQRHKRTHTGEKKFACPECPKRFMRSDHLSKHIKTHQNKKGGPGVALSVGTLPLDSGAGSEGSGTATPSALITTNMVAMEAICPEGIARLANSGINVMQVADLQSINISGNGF
In short: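 HepG2 cells transiently transfected with multiple reporter transcription units driven by cis-regulatory elements; Sp1-responsive reporter mRNA measured 24 h after dosing by RT-PCR and capillary electrophoresis fluorescence, fitted bidirectionally against DMSO baseline.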

[7] = ATG_SREBP_CIS: Attagene CIS-FACTORIAL HepG2 Assay for human Sterol Regulatory Element Binding (SREBP) (AID 2282962); settings: HepG2 Attagene cis-factorial SREBP reporter, mRNA; actives raise or lower the signal
In short: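 Twenty-four hours after chemical dosing of transfected HepG2 cultures, reporter RNA was converted to cDNA, amplified, end-labelled with 6-FAM and resolved by capillary electrophoresis. Responses were fitted relative to DMSO.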

[8] = ATG_TA_CIS: Attagene CIS-FACTORIAL HepG2 Assay for human TA Basal Promoter (AID 2282964); settings: HepG2 Attagene CIS-factorial TA basal promoter reporter; actives raise or lower the signal
In short: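 Read-out: fluorescent reporter-transcript fragments resolved by capillary electrophoresis after RT-PCR and HpaI digestion. Source: HepG2 cells carrying transiently transfected multi-reporter cis constructs, treated 24 h. Endpoint fitted bidirectionally relative to DMSO.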

[9] = ATG_TCF_b_cat_CIS: Attagene CIS-FACTORIAL HepG2 Assay for human T-Cell-Factor with beta-catenin (TCF/b-cat) (AID 2282965); settings: HepG2 TCF/beta-catenin cis-reporter transcription, actives raise or lower the signal
In short: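 In this cis-format system, transfected HepG2 cells report endogenous transcription factor activity. Readout after 24 h exposure is reporter transcript abundance from RT-PCR and capillary electrophoresis, analysed for gain or loss of signal versus DMSO.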

[10] = ATG_TAL_CIS: Attagene CIS-FACTORIAL HepG2 Assay for human TAL Basal Promoter (AID 2282966); settings: HepG2 Attagene cis-factorial TAL promoter reporter; actives raise or lower the signal;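 note: background control endpoint measuring basal TAL promoter reporter mRNA not a specific factor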
In short: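 HepG2 cells transiently transfected with multiplexed cis-promoter reporter units, dosed 24 h. Reporter mRNA quantified by RT-PCR, 6-FAM labelling, HpaI digestion and capillary electrophoresis; TAL basal promoter serves as background control, fitted bidirectionally versus DMSO.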

[11] = ATG_TGFb_CIS: Attagene CIS-FACTORIAL HepG2 Assay for human Transforming Growth Factor (TGF) (AID 2282967); settings: HepG2 Attagene CIS TGFb reporter, mRNA transcription; actives raise or lower the signal
In short: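 Transient MRTU transfection of HepG2 (FuGene 6). Dose 24 h. TriZol RNA, oligo(dT) RT, PCR, 6-FAM primer extension, HpaI cut, CE. Bidirectional fit, DMSO = baseline.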

[12] = ATG_VDRE_CIS: Attagene CIS-FACTORIAL HepG2 Assay for human Vitamin D Receptor Element (VDRE) (AID 2282968); settings: HepG2 VDRE cis-reporter transcription, actives raise or lower the signal
In short: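 RT-PCR/CE readout of reporter mRNA; HepG2, transient transfection, 24 h dosing; DMSO baseline; bidirectional analysis.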

[13] = target: Estrogen receptor (Homo sapiens) (UniProt P03372); assay: ATG_ERa_TRANS: Attagene TRANS-FACTORIAL HepG2 Assay for human Estrogen Receptor alpha (ERa) (AID 2282970; active = hit-call score of the fitted dose curve at least 0.9, where 1 is the maximum); settings: HepG2 Attagene TRANS ERa GAL4 reporter, mRNA
Estrogen receptor (Homo sapiens), sequence (P03372 whole entry, looked up, the tested form may be a part): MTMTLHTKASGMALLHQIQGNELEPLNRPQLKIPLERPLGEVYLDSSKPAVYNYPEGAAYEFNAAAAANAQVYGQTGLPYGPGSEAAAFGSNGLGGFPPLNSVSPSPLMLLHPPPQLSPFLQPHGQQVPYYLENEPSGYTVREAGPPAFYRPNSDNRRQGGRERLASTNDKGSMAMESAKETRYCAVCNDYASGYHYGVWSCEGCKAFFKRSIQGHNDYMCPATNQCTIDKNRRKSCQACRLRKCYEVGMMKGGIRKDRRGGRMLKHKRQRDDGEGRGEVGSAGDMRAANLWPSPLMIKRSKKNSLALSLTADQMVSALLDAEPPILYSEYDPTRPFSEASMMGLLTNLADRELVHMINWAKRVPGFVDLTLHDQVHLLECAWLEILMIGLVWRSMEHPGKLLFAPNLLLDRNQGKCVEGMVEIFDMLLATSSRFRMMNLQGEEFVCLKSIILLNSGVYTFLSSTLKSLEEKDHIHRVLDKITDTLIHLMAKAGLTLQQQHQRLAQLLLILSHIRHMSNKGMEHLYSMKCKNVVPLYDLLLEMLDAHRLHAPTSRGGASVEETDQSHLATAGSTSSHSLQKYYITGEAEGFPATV
In short: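 HepG2 cells transiently transfected with multiplexed GAL4-UAS reporter units read out chimeric NR-Gal4 activity. After 24 h compound exposure, reporter mRNA was quantified by RT-PCR, 6-FAM labeling, HpaI digestion and capillary electrophoresis, relative to DMSO.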

[14] = target: X-box-binding protein 1 (Homo sapiens) (UniProt P17861); assay: ATG_Xbp1_CIS: Attagene CIS-FACTORIAL HepG2 Assay for human X-box Binding Protein 1 (XBP1) (AID 2282972); settings: HepG2 XBP1 cis-element reporter, Attagene multiplex; actives raise or lower the signal
X-box-binding protein 1 (Homo sapiens), sequence (P17861 whole entry, looked up): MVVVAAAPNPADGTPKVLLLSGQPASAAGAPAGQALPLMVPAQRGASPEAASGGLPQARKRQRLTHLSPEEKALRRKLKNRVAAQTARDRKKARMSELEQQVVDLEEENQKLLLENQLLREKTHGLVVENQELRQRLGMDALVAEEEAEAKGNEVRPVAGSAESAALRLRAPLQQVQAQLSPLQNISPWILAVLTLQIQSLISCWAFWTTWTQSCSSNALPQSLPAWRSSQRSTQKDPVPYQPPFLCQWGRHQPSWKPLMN
In short: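 After a 24-hour chemical exposure of HepG2 cells carrying cis-regulated reporters, reporter mRNA levels are assessed. Quantification uses RT-PCR, 6-FAM labelling and capillary electrophoresis. Gain- or loss-of-signal is fitted against DMSO.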

[15] = ATG_M_19_TRANS: Attagene TRANS-FACTORIAL HepG2 Assay for M19 Transcription Factor (Internal Marker) (AID 2282974; active = hit-call score of the fitted dose curve at least 0.9, where 1 is the maximum); settings: HepG2 Attagene TRANS-FACTORIAL M19 internal marker reporter
In short: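 HepG2 cells transiently transfected with multiple GAL4-UAS reporter transcription units were exposed to chemicals for 24 h. Reporter mRNA was read by RT-PCR, 6-FAM primer extension, HpaI digestion and capillary electrophoresis; gain of signal fitted relative to DMSO.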

[16] = target: Nuclear receptor subfamily 1 group I member 3 (Homo sapiens) (UniProt Q14994); assay: ATG_CAR_TRANS: Attagene TRANS-FACTORIAL HepG2 Assay for human Constitutive Androstane Receptor (CAR) (AID 2282969; active = hit-call score of the fitted dose curve at least 0.9, where 1 is the maximum;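 note: activators raise reporter mRNA above DMSO so AC50 marks induction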); settings: HepG2 Attagene TRANS-FACTORIAL CAR reporter
Nuclear receptor subfamily 1 group I member 3 (Homo sapiens), sequence (Q14994 whole entry, looked up, the tested form may be a part): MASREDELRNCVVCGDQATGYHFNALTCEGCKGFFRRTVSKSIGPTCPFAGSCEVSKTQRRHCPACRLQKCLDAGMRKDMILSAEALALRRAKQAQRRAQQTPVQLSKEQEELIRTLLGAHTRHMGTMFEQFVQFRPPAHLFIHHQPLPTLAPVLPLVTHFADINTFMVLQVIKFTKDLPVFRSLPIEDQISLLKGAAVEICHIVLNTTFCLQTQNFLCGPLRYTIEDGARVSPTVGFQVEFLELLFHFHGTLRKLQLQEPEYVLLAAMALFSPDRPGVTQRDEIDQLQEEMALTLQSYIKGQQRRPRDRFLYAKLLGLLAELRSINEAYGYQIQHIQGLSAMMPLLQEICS
In short: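 HepG2 cells transiently transfected with multiplexed GAL4-UAS reporter units expressing chimeric NR-Gal4 proteins; compound exposure 24 h. Reporter mRNA measured by RT-PCR, 6-FAM labelling, HpaI digestion and capillary electrophoresis; gain-of-signal fitted against DMSO baseline.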

[17] = target: Signal transducer and activator of transcription 3 (Homo sapiens) (UniProt P40763); assay: ATG_STAT3_CIS: Attagene CIS-FACTORIAL HepG2 Assay for human Signal Transducer and Activator of Transcription 3 (STAT3) (AID 2282963); settings: HepG2, Attagene cis-factorial STAT3 reporter transcription; actives raise or lower the signal
Signal transducer and activator of transcription 3 (Homo sapiens), sequence (P40763 whole entry, looked up): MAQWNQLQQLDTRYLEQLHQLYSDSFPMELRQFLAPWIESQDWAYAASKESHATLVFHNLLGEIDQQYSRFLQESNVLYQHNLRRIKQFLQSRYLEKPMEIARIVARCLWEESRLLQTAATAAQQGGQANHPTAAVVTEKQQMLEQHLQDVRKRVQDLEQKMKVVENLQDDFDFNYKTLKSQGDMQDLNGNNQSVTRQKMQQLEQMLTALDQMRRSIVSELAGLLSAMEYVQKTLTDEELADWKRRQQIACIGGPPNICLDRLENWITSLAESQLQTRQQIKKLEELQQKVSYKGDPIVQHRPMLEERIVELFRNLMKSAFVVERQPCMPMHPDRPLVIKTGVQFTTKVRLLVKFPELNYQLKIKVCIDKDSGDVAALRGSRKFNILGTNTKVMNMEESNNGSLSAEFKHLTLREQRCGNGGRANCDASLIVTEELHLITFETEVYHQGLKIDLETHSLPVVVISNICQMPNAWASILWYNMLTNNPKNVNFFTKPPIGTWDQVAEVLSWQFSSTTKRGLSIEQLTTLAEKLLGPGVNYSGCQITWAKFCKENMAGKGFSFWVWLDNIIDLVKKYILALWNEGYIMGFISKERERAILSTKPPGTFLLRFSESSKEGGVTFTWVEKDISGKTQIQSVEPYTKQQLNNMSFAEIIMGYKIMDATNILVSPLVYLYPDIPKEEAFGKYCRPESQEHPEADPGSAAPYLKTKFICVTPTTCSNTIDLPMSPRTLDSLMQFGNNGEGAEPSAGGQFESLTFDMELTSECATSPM
In short: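 Transcript-level reporter assay. HepG2 transient MRTU transfection, 24 h exposure, fluorescence detection after RT-PCR and CE; DMSO baseline.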

[18] = target: Glucocorticoid receptor (Homo sapiens) (UniProt P04150); assay: ATG_GR_TRANS: Attagene TRANS-FACTORIAL HepG2 Assay for human Glucocorticoid Receptor (GR) (AID 2282978; active = hit-call score of the fitted dose curve at least 0.9, where 1 is the maximum;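 note: activators score as hits since higher reporter transcript over DMSO is fitted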); settings: HepG2 Attagene TRANS GR reporter, mRNA transcription
Glucocorticoid receptor (Homo sapiens), sequence (P04150 whole entry, looked up, the tested form may be a part): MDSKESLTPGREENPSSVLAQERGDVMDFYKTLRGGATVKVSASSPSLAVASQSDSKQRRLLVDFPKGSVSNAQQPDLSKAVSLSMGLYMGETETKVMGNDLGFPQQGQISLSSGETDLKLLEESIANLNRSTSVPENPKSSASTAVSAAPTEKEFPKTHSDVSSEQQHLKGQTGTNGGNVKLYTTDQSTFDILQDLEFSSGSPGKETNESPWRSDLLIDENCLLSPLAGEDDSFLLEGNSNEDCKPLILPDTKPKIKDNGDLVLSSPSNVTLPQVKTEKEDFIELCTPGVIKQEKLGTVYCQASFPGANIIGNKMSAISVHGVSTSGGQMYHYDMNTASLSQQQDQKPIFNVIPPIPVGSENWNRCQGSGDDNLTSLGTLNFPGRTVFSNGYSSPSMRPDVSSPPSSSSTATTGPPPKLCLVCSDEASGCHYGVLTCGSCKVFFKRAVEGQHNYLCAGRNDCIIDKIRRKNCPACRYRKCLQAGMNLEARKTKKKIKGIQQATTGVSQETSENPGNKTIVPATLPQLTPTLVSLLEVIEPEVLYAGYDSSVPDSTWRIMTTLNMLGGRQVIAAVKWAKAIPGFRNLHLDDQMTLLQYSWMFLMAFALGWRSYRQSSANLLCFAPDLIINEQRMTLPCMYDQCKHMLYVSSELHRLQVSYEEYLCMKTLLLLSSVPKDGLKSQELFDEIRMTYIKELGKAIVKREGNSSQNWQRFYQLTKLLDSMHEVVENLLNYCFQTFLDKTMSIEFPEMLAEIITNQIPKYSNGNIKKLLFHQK
In short: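 HepG2 cells transiently transfected with multiplexed reporter units in which chimeric NR-GAL4 proteins drive GAL4-UAS reporters; 24 h compound exposure. Reporter mRNA measured by RT-PCR, 6-FAM labelling, HpaI digestion and capillary electrophoresis; gain-of-signal fitted versus DMSO.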

Measured: AC50

CN(C)C(=S)SSC(=S)N(C)C
not listed: [16] | [17] | [18]
inactive: all other assays above

COP(=S)(OC)Oc1nc(Cl)c(Cl)cc1Cl
active: [3] 13.7 µM | [7] 32 µM | [12] 27.8 µM | [13] 33.1 µM
not listed: [4] | [17] | [18]
inactive: all other assays above

O=C(O)COc1nc(Cl)c(Cl)cc1Cl
active: [3] 59.9 µM | [4] 50 µM
not listed: [2] | [13] | [15] | [16] | [17] | [18]
inactive: all other assays above

C#CCOS(=O)OC1CCCCC1Oc1ccc(C(C)(C)C)cc1 (stereo not given)
active: [1] 1.39 µM | [3] 0.661 µM | [5] 2.4 µM
not listed: [2] | [12] | [13] | [15] | [17] | [18]
inactive: all other assays above

Cc1c(F)c(F)c(COC(=O)C2C(/C=C(\Cl)C(F)(F)F)C2(C)C)c(F)c1F (stereo not given)
active: [3] 13.8 µM | [12] 18 µM | [13] 50 µM
not listed: [1] | [2] | [5] | [15] | [16]
inactive: all other assays above

COC(=O)C(C)Oc1ccc(Oc2ccc(Cl)cc2Cl)cc1 (stereo not given)
active: [3] 23 µM and 16.9 µM and 22 µM | [4] 18.7 µM and 11 µM and 23 µM
not listed: [2] | [13] | [17]
inactive: all other assays above

CC(C)C1(C)N=C(c2nc3ccccc3cc2C(=O)O)NC1=O (stereo not given)
active: [3] 11.1 µM
not listed: [2] | [13] | [15] | [17] | [18]
inactive: all other assays above
